# Measurements as given in ChEMBL document CHEMBL1157539, “Thousands of chemical starting points for antimalarial lead identification” (Nature, 2010).
# How the values were obtained:
# Type in all cases: functional
# Plasmodium falciparum [1] = assay: GSK_TCMDC: Inhibition of Plasmodium falciparum 3D7 in whole red blood cells, using parasite LDH activity as an index of growth. Test compounds present at 2uM
# Plasmodium falciparum [2] = assay: GSK_TCMDC: Inhibition of Plasmodium falciparum Dd2 in whole red blood cells, using parasite LDH activity as an index of growth. Test compounds present at 2uM
# HepG2 = assay: GSK_TCMDC: Percent inhibition of human HepG2 cell line. Test compounds present at 10uM.
Compound,Inhibition (Plasmodium falciparum [1]),Inhibition (Plasmodium falciparum [2]),Inhibition (HepG2)
CCN(CCO)CCCC(C)Nc1ccnc2cc(Cl)ccc12.O=S(=O)(O)O (stereo not given) [HYDROXYCHLOROQUINE SULFATE],99%,0%,3%
Cc1ccc2cc(NC(=O)CCCCCCCON3C(N)=NC(N)=NC34CCCCC4)ccc2n1.O=C(O)C(F)(F)F,98%,86%,6%
COc1cc2c(cc1OC)CN(CCc1ccc(NC(=O)c3cc4cc(OC(F)(F)F)ccc4[nH]3)cc1)CC2,99%,20%,36%
CCOc1ccc(S(=O)(=O)N(C)c2ccc(OCC(=O)Nc3nccs3)cc2)cc1,95%,4%,8%
Cl.NCC(=O)Nc1cccc(Nc2nccc(-c3c(-c4cccc(NC(=O)c5ccccc5)c4)nn4ccccc34)n2)c1,96%,87%,45%
Br.CC1(C)NC(N)=NC(=N)N1OCCCNC(=O)c1ccc(C(=O)NCCCON2C(=N)N=C(N)NC2(C)C)cc1,91%,96%,0%
Cc1nnc2c(NC(=O)NC(C)C)cc3cc(-c4ccc(CN5CCCCC5)cc4)ccc3n12,87%,8%,70%
Cc1cc(-c2cccc3c(NC(=O)N4CCc5cc6nccc(N7CCN8CCC[C@H]8C7)c6cc54)cccc23)cc(C)n1.Cl,100%,100%,12%
CSc1c(CNCCCNc2cc(=O)c3ccccc3[nH]2)[nH]c2ccccc12,87%,21%,0%
Cc1[nH]c(C)c(-c2ccc(-c3ccc(Cl)cc3)nc2)c(=O)c1Br,97%,96%,21%
